Shown are actives, neighbours in structure and some others; about 21% of the full set was active somewhere.
Pf growth 96h: Primary qHTS for delayed death inhibitors of the malarial parasite plastid, 96 hour incubation; P. falciparum luciferase reporter growth, 96 h; Potency, µM (doses to about 28.7 µM), actives largely listed as inhibitors; actives 6.9% (n = 320,000); AID 504834, 2011
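Delayed-death screen, second-generation endpoint: infected erythrocytes, 2% hematocrit, 0.05% parasitemia final; 96 hours at 37 C, 5% CO2; luciferase detection reagent; luminescence decrease equals reduced growth.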
Pf growth 48h: Primary qHTS for delayed death inhibitors of the malarial parasite plastid, 48 hour incubation. actives 5.9% (n = 310,000). P. falciparum luciferase growth in erythrocytes, 48 h. Potency, µM (top dose mostly 28.7 µM), usual class: inhibitors
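Firefly luciferase activity from engineered P. falciparum reports growth; inhibitors lower the luminescent signal. Cultures contained 2% hematocrit erythrocytes at 0.1% final parasitemia.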
Sm TGR inh: qHTS Assay for the Inhibitors of Schistosoma Mansoni Peroxiredoxins. Schistosoma mansoni thioredoxin glutathione reductase (TGR), Q962Y6. purified TGR, DTNB reduction, TNB absorbance 405 nm. Potency, µM (top dose mostly 114 µM), usual class: inhibitors. actives 3% (n = 360,000); also: nearly all actives have a fitted effect of over 60% in size
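First, TGR (20 nM dispensed) and NADPH were mixed with compound. Second, a 15 min room-temperature incubation followed. Third, further NADPH and then DTNB were added to start the reaction. Finally, TNB absorbance was monitored kinetically.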
Shiga toxin inh: A qHTS for Small Molecule Inhibitors of Shiga Toxin. Vero cells, Shiga toxin protein synthesis inhibition reporter. inhibition, % at 38.7 µM. actives 9.2% (n = 290,000). AID 2315, 2010; in the data active = inhibition mostly above about 28%, no sharp cut-off; inactive = mostly below about 43%
Cycloheximide cs: Cycloheximide Counterscreen for Small Molecule Inhibitors of Shiga Toxin. actives 12% (n = 300,000). cell reporter, cycloheximide protein synthesis inhibition counterscreen. AID 2314, 2010. max response, %; in the data active = max response mostly above about 13%, no sharp cut-off; inactive = mostly below about 14%; also: read at 38.3 µM for the half of the compounds with a filed dose
NS1 inh: qHTS Assay for Inhibitors of Influenza NS1 Protein Function; Potency, µM (doses to about 46.1 µM); actives 0.4% (n = 270,000); calls by dose curve; also: actives are rising curves; nearly all actives have a fitted effect of over 50% in size
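OD600 was taken as the measure of yeast growth restored by compound in an NS1-expressing S. cerevisiae strain. Cells had been washed out of glucose medium and diluted 1:100 into galactose -URA medium, pH 6.0.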
Hits are given with their value; 0 = inactive; ? = inconclusive; - = no result shown; [ ] = dose if it differs, or a comment. Unless noted, calls follow the shape of the dose curve; as a rule, active = well fitted curve in the direction sought with a large enough effect; inconclusive = small, poorly fitted or top-dose-only effect, or another doubt; inactive = no such curve, though single readings can be large; an effect the other way counts as inactive or inconclusive.

SMILES	Pf growth 96h	Pf growth 48h	Sm TGR inh	Shiga toxin inh	Cycloheximide cs	NS1 inh
O=C(Nc1ccccc1)N1CCN(C(=O)c2nsc3ccccc23)CC1	-	-	0	-	-	-
COC(=O)CSc1ncnc2c1sc1nc3c(cc12)COC(C)(C)C3	?	0	0	0	0	0
O=C(O)C1CCN(S(=O)(=O)c2cccc3nsnc23)CC1	?	0	0	0	0	0
Cc1ccc(OCC(=O)NCCC2=CCCCC2)cc1	?	0	0	0	0	0
Cc1c(O)c(CN2CCCCC2)cc2c1oc(=O)c1ccccc12	0.47µM	0.33µM	0	0	0	0
COC(=O)c1cc(-c2ccc(Cl)cc2)n[nH]1	0	0	0	47	38	0
O=c1oc2ccccc2cc1-c1nnc(NCc2ccco2)s1	0	-	0	70	32	0
CCc1ccccc1Nc1nc(N)nc(COC(=O)c2cccn2C)n1	0	0	0	0	30	0
O=C(NC(=S)Nc1ccc(CN2CCOCC2)cc1)c1cccc([N+](=O)[O-])c1	0	0	89µM	0	0	0
CCN(CC(O)Cn1c2ccccc2c2ccccc21)S(=O)(=O)c1ccc(F)cc1 (stereo unspecified)	13.1µM	-	0	0	0	0
O=C(Nc1ccc(N2CCOCC2)cc1)c1cccnc1	?	0	0	38.0	27.9	0
O=C(c1ccc([N+](=O)[O-])c(CS(=O)(=O)c2ccc(Cl)cc2)c1)N1CCCCC1	0	0	0	0	0	-
CC(=O)Nc1nonc1-c1nnc(SCc2ccc(F)cc2)n1C	-	-	0	-	-	-
O=C(COc1ccccc1CNCc1ccccc1)Nc1ccccc1	?	-	0	0	0	0
Cc1ccc(O)c(NC(=O)c2cc(-c3ccc4c(c3)OCO4)on2)c1	-	-	0	-	-	-
O=C(N/N=C/c1cc(Br)c(O)c(Br)c1)C1CC1	0	0	0	0	0	0
O=C(CCc1nnc(-c2ccc(-c3ccccc3)cc2)o1)N1CCCCC1	0	?	0	69	49	0
COc1ccc(C2N(C(=O)CN3CCCC3)CCCN2S(=O)(=O)c2ccccc2)cc1 (stereo unspecified)	?	5.2µM	0	0	0	?
O=C(CSc1nnc(-c2c[nH]c3ccccc23)n1CC1CCCO1)Nc1ccc2c(c1)OCCO2 (stereo unspecified)	?	-	0	0	0	0
CCOc1ccc(NC(=O)CSc2nc3ccccc3nc2N2CCOCC2)cc1	12µM	?	0	0	0	0
COC(=O)c1cc2sc(C)cc2n1CC(=O)Nc1ccc(C)c(C)c1	-	-	0	-	-	-
Cc1ccc2nc(Cl)c(/C=C/C(=O)c3ccco3)cc2c1	0	0	?	81	57	0
Cc1cc(C)cc(OCC(=O)OCC(=O)N2CCc3ccccc32)c1	0	0	0	-	-	-
Cc1cccc(N2CCC(N=CN(C)C)=N2)c1	0	0	0	100	41	-
CN1C(=O)c2ccc(NC(=O)c3ccc(N4CCCCC4)c([N+](=O)[O-])c3)cc2C1=O	0	0	0	0	0	0
SMILES	Pf growth 96h	Pf growth 48h	Sm TGR inh	Shiga toxin inh	Cycloheximide cs	NS1 inh
CCOC(=O)c1c(C=O)c(C)n(Cc2ccccc2Cl)c1C	-	3.29µM	0	0	0	0
O=C(NCc1ccco1)C1CCCN(S(=O)(=O)c2ccc(Cl)cc2)C1 (stereo unspecified)	0	-	0	0	0	0
C=CCn1c(O)c(C(C)=Nc2ccc(N(C)C)cc2)c(=O)[nH]c1=O	-	12µM	0	0	0	0
Cc1ccc(NC(=O)C2CCN(C(=O)OC(C)(C)C)CC2)cc1S(=O)(=O)N1CCCCC1	?	13µM	0	-	-	-
CCOC(=O)/C=C/[C@H]1CC(c2ccccc2)(c2ccccc2)CO1	?	?	0	-	-	-
CCc1ccc(NC(=O)c2ccc(F)c(S(=O)(=O)N3CCC4(CC3)OCCO4)c2)cc1	-	-	0	-	-	-
